Data reported in the supplement of paper PMC8253809.
Where “and” joins values, the source holds several entries; their conditions need not be identical. Equal entries are not always repeated.

Tests used:
Test in all cases: growth inhibition (% activity, log2 RLU normalised to DMSO / staurosporine); higher = more growth inhibition
Details in all cases: 33 µM
DIPGX29 = tested on: DIPGX29 (H3.3 K27M diffuse intrinsic pontine glioma line)
Summary of the method: (§1)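 pHGG cell lines and H9-derived neural stem cells were grown on Geltrex-coated 384-well plates. Approved drugs were added by pin tool at a single final concentration of about 33 μM, in triplicate, for 7 days at 37 °C, 5% CO2. CellTiter-Glo luminescence was log2-transformed and normalised per plate to % activity between solvent and positive control wells. The growth-inhibition value is the median over replicates.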

DIPGX37 = tested on: DIPGX37 (H3.3 K27M diffuse intrinsic pontine glioma line)
Summary of the method: as §1

DIPGX7 = tested on: DIPGX7 (H3.3 K27M diffuse intrinsic pontine glioma line)
Summary of the method: as §1

DIPGX9 = tested on: DIPGX9 (diffuse intrinsic pontine glioma line)
Summary of the method: as §1

HGGX39 = tested on: HGGX39 (paediatric high-grade glioma line)
Summary of the method: as §1

HGGX6 = tested on: HGGX6 (H3.3 G34R paediatric high-grade glioma line)
Summary of the method: as §1

HNSC = tested on: HNSC
Summary of the method: as §1

SUDIPGIV = tested on: SUDIPGIV (diffuse intrinsic pontine glioma line)
Summary of the method: as §1

SUDIPGVI = tested on: SUDIPGVI (diffuse intrinsic pontine glioma line)
Summary of the method: as §1

SUDIPGXIII = tested on: SUDIPGXIII (diffuse intrinsic pontine glioma line)
Summary of the method: as §1

Compound | growth inhibition (DIPGX29) | growth inhibition (DIPGX37) | growth inhibition (DIPGX7) | growth inhibition (DIPGX9) | growth inhibition (HGGX39) | growth inhibition (HGGX6) | growth inhibition (HNSC) | growth inhibition (SUDIPGIV) | growth inhibition (SUDIPGVI) | growth inhibition (SUDIPGXIII)
N#CC[C@H](C1CCCC1)n1cc(-c2ncnc3[nH]ccc23)cn1 | -0.711% | -0.293% | 0.591% | -1.04% | 1.2% | -0.228% | -3.15% | -1.09% | 1.18% | -0.858%
NS(=O)(=O)c1cc(Cl)c(Cl)c(S(N)(=O)=O)c1 | -2.92% | -0.619% | 1.34% | -2.39% | -1.33% | -5.6% | 21.2% | -2.27% | -8.85% | 2.33%
COc1cc(/C=C/C(=O)CC(=O)/C=C/c2ccc(O)c(OC)c2)ccc1O | -0.948% | 1.27% | 1.4% | 0.547% | 0.698% | 1.98% | -1.04% | -2.56% | 0.323% | -11.1%
NCC(=O)CCC(=O)O | -0.565% | 0.832% | -1.28% | 0.54% | 0.759% | 1.54% | -1.87% | 0.45% | 0.00902% | 0.537%
NC1CCN(c2c(F)cc3c(=O)c(C(=O)O)cn(C4CC4)c3c2Cl)C1 (stereo not given) | 0.157% | -1.86% | 1.13% | 1.33% | 2.79% | -0.611% | 1.85% | -0.22% | 1.99% | -0.254%
OCCOCCN1CCN(C2=Nc3ccccc3Sc3ccccc32)CC1 | 0.62% | 0.529% | 4.12% | 1.36% | 2.86% | 2.19% | 0.74% | -0.167% | -0.798% | 1.66%
CN(C)CCC(c1ccc(Cl)cc1)c1ccccn1 (racemic) | 1.65% | 2.71% | 2.71% | 1.38% | 3.68% | 0.339% | 4.41% | 1.92% | 4.15% | -0.538%
COc1ccc(C2C(=O)c3ccccc3C2=O)cc1 | -0.495% | 1.03% | -0.141% | 0.658% | -0.413% | 1.25% | 2.05% | -1.32% | -1.7% | 1.54%
NC(=O)c1cnccn1 | -1.43% | 0.819% | -1.41% | -0.339% | -2.81% | 1.4% | -0.255% | -2.49% | 0.0834% | 1%
O=c1cc[nH]c(=S)[nH]1 | 1.29% | 1.68% | 2.17% | 2.37% | 0.218% | -1.78% | 36.9% | 1.67% | -6.46% | 0.601%
CO/N=C(\C(=O)N[C@@H]1C(=O)N2C(C(=O)O)=C(CSC(=O)c3ccco3)CS[C@H]12)c1csc(N)n1 | -1.65% | 1.16% | -1.04% | -0.83% | 0.968% | -1.16% | -1.6% | 1.14% | -0.598% | 0.953%
CN(C)CCC(c1ccccc1)c1ccccn1 (stereo not given) | 1.43% | 4.57% | 2.52% | 0.794% | 3.82% | 3.28% | 1.8% | 1.78% | 2.2% | 0.511%
Cc1nnc(C(=O)NC(C)(C)c2nc(C(=O)NCc3ccc(F)cc3)c(O)c(=O)n2C)o1 | 1.77% | -0.226% | 2.62% | 2.15% | 2.25% | -0.564% | 4.29% | -0.0786% | 2.47% | 0.152%
CN(C)CCCN1c2ccccc2Sc2ccc(Cl)cc21 | -1.92% | -1.4% | 0.129% | -1.08% | 0.279% | -2.17% | 24.1% | -0.706% | -5.1% | 2.77%
CCOC(=O)[C@H](CCc1ccccc1)N[C@@H](C)C(=O)N1[C@H](C(=O)O)C[C@@H]2CCC[C@@H]21 | -3.8% | -1.96% | -1.64% | -2.68% | -4.08% | -5.1% | 1.84% | -2.04% | -7.46% | -2.12%
O=C(O)/C=C/c1ccc(Cn2ccnc2)cc1 | -4.29% and 0.0234% | -1.97% and 1.55% | -2.07% and 1.39% | -1.94% and 0.49% | -2.45% and 1.57% | -3.87% and 2.09% | 1.95% and -1.58% | -2.48% and 0.0369% | -6.52% and 1.83% | -0.879% and -16.2%
O=C1c2ccccc2C(=O)C1c1ccccc1 | -0.501% | -1.03% | -0.877% | -0.146% | 1.52% | 0.118% | -1.43% | 0.701% | 0.683% | 0.357%
C#C[C@]1(O)CC[C@H]2[C@@H]3CCc4cc(O)ccc4[C@H]3CC[C@@]21C | 0.982% | 1.91% | 0.741% | 0.29% | 0.261% | 2.48% | 0.451% | -1.64% | 1.36% | 0.6%
CC(C)c1nc(CN(C)C(=O)N[C@H](C(=O)N[C@@H](Cc2ccccc2)C[C@H](O)[C@H](Cc2ccccc2)NC(=O)OCc2cncs2)C(C)C)cs1 | 1.73% | 2.67% | 2.88% | 1.93% | 5.32% | 2.08% | 5.1% | -1.31% | -0.349% | -0.136%
CC#CCn1c(N2CCC[C@@H](N)C2)nc2c1c(=O)n(Cc1nc(C)c3ccccc3n1)c(=O)n2C | -0.103% | -1.17% | -2.97% | -0.000837% | 0.6% | -0.836% | -2.39% | -2.46% | -1.81% | -0.213%
C[C@@H](O[C@H]1OCCN(Cc2n[nH]c(=O)[nH]2)[C@H]1c1ccc(F)cc1)c1cc(C(F)(F)F)cc(C(F)(F)F)c1 | 8.42% | 0.0612% | 5.7% | 4.43% | 12.5% | 7.33% | 8.95% | 13.5% | 5.21% | 10.1%
O=c1oc2c(O)c(O)cc3c(=O)oc4c(O)c(O)cc1c4c23 | 1.91% | 2.55% | 2.78% | 2.1% | 1.54% | -1.49% | -1.26% | -0.815% | -0.974% | 1.4%

Compound | growth inhibition (DIPGX29) | growth inhibition (DIPGX37) | growth inhibition (DIPGX7) | growth inhibition (DIPGX9) | growth inhibition (HGGX39) | growth inhibition (HGGX6) | growth inhibition (HNSC) | growth inhibition (SUDIPGIV) | growth inhibition (SUDIPGVI) | growth inhibition (SUDIPGXIII)
C=CCNC(N)=S | -0.199% | 0.393% | -0.932% | -0.168% | 1.56% | 1.43% | -1.32% | -1.24% | -2.19% | -0.232%
CCN(CC)C(=O)/C(C#N)=C/c1cc(O)c(O)c([N+](=O)[O-])c1 | -0.0111% | 1.83% | -1.51% | 0.533% | 0.054% | -0.625% | -2.42% | -1.01% | -0.299% | 1.29%
Cn1c(CNc2ccc(C(=N)N)cc2)nc2cc(C(=O)N(CCC(=O)O)c3ccccn3)ccc21 | 0.681% | 3.45% | 1.05% | 3.29% | 2.01% | -1.53% | 6.58% | 1.54% | 0.719% | -0.457%
C/C(O)=C(\C#N)C(=O)Nc1ccc(C(F)(F)F)cc1 | 3.56% | 5.04% | 3.25% | 5.83% | 5.87% | 5.21% | 2.85% | 9.89% | 4.21% | -15.3%
O=C1[C@H](CC[C@H](O)c2ccc(F)cc2)[C@@H](c2ccc(O)cc2)N1c1ccc(F)cc1 | 0.15% | -1.79% | 1.88% | -0.813% | -0.454% | -1.33% | -0.443% | -2.25% | -5.97% | 0.864%
O=C(Nc1ccccc1)c1ccccc1O | -0.176% | 2.96% | 0.467% | -0.488% | 3.96% | 0.186% | 1.7% | 5.1% | -0.592% | 1.74%
CCOc1ccc(NC(C)=O)cc1 | 1.41% | 1.55% | 3.09% | 2.76% | 2.76% | -0.142% | 47.6% | 2.49% | -4.96% | 1.58%
C[N+]1(C)CCC(=C(c2ccccc2)c2ccccc2)CC1 | 1.61% | 4.65% | 2.7% | 2.75% | 2.04% | -0.684% | 23.1% | 4.27% | 8.89% | 1.56%
Cc1cc2c(cc1S(N)(=O)=O)S(=O)(=O)CCC2 | 0.849% | 2.86% | -0.717% | 1.06% | 0.974% | 0.857% | -0.336% | -0.262% | 2.41% | 1.65%
COC(=O)C1=C(C#N)NC(C)=C(C(=O)OC(C)C)C1c1cccc([N+](=O)[O-])c1 (stereo not given) | -1.9% | -0.628% | -0.445% | -1.03% | -1.34% | -3.12% | 5% | -1.37% | -1.47% | 1.7%
O=C1NCC2(CCN(CCc3ccccc3)CC2)O1 | 0.324% | -0.568% | 0.908% | 1.98% | 1.24% | 0.472% | -0.511% | -1.95% | 0.357% | 0.871%
Cc1cc(=O)[nH]c(=S)[nH]1 | 0.66% | -0.151% | 2.93% | 1.41% | 3.23% | 0.504% | 4.39% | 2.24% | 4.36% | 1.21%
N=C(N)NCCN1CCCCCCC1 | 1.99% | -0.0479% | 2.35% | 1.9% | 2.8% | 1.1% | 5.04% | 0.15% | 5% | -0.376%
Nc1ccc(C(=O)O)c(O)c1 | 0.612% | 1.18% | 0.982% | 0.745% | 1.12% | 1.72% | -0.259% | 0.343% | -1.22% | -1.06%
CCOc1ccc2ccccc2c1C(=O)N[C@@H]1C(=O)N2[C@@H]1SC(C)(C)[C@@H]2C(=O)O | -3.12% | -0.795% | 1.5% | -1.14% | -0.856% | -5.66% | 31.9% | -2.67% | -10.4% | 2.26%
CCCCOc1cc(C(=O)NCCN(CC)CC)c2ccccc2n1 | 8.77% | 4.81% | 9.69% | 3.99% | 6.11% | 5.06% | 13.1% | 2.91% | 3.16% | 1.33%
CC(CN(C)C)CN1c2ccccc2CCc2ccccc21 (stereo not given) | -1.45% | -0.198% | -0.333% | -0.216% | 4.41% | -2.56% | 3.02% | 1.48% | 0.808% | -0.414%
CCc1c2c(nc3ccc(OC(=O)N4CCC(N5CCCCC5)CC4)cc13)-c1cc3c(c(=O)n1C2)COC(=O)[C@]3(O)CC | 6.04% and 11.2% | 2.87% and 1.26% | 5% and 16.3% | 7.83% and 32.1% | 13.7% and 30.1% | 7.49% and 10.4% | 55.3% and 54.4% | 49.3% and 46.9% | 1.04% and 3.21% | -12% and 3.28%
CN(C)C(=O)C(CCN1CCC(O)(c2ccc(Cl)cc2)CC1)(c1ccccc1)c1ccccc1 | 11.2% | 3.96% | 9.47% | 0.4% | 13.9% | 9.1% | 81.6% | 7.8% | 3.43% | 9.15%
C[C@]12C=CC(=O)C=C1CC[C@@H]1[C@@H]2C(=O)C[C@@]2(C)[C@H]1CC[C@]2(O)C(=O)CO | -2.83% | -1.18% | -0.368% | -2.35% | -1.89% | -3.12% | -4.28% | -3.78% | -6.66% | 1.72%
CC(C)C[C@H](NC(=O)[C@H](CCc1ccccc1)NC(=O)CN1CCOCC1)C(=O)N[C@@H](Cc1ccccc1)C(=O)N[C@@H](CC(C)C)C(=O)[C@@]1(C)CO1 | 49.4% | 59.1% | 55.8% | 55% | 51.3% | 57.8% | 56.9% | 55% | 52% | 29.5%
